Test results taken from ChEMBL document CHEMBL2218924, “A broad activity screen in support of a chemogenomic map for kinase signalling research and drug discovery” (Biochem J, 2013).

Experiments:
[1] = target: T1, Serine/threonine-protein kinase 17A (Homo sapiens) (UniProt Q9UEE5); conditions: at 1 µM
T1 sequence (whole entry): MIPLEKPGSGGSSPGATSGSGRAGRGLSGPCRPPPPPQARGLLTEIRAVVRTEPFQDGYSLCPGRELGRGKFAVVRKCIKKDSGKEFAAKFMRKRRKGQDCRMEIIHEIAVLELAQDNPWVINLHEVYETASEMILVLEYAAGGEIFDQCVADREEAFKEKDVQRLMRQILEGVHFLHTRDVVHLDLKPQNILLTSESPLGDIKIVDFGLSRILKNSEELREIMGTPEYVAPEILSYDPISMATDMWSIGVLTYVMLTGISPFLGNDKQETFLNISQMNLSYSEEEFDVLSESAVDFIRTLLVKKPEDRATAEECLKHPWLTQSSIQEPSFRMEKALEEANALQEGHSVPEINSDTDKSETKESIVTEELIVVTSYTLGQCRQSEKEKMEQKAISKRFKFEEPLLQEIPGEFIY

[2] = target: T1, Serine/threonine-protein kinase 17A (Homo sapiens); conditions: at 10 µM
[3] = target: T2, Dual specificity tyrosine-phosphorylation-regulated kinase 2 (Homo sapiens) (UniProt Q92630); conditions: at 1 µM
T2 sequence (whole entry): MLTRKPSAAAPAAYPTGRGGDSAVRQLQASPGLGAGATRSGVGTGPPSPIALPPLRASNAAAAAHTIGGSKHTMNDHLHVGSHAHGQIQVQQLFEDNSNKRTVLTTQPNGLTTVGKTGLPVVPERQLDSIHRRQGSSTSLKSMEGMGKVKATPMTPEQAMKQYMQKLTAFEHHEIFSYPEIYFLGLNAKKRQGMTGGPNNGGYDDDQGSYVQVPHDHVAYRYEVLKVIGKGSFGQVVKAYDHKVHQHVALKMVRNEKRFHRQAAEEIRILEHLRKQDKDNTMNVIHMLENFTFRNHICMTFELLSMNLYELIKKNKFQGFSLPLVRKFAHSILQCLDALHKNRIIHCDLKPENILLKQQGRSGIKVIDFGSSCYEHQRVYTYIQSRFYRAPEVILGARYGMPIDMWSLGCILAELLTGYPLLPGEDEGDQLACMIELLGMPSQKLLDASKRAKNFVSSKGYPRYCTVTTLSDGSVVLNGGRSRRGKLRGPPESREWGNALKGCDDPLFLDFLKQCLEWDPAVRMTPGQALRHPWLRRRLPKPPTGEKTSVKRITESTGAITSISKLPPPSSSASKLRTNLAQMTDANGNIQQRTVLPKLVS

[4] = target: T2, Dual specificity tyrosine-phosphorylation-regulated kinase 2 (Homo sapiens); conditions: at 10 µM
[5] = target: T3, Ephrin type-A receptor 1 (Homo sapiens) (UniProt P21709); conditions: at 10 µM
T3 sequence (whole entry): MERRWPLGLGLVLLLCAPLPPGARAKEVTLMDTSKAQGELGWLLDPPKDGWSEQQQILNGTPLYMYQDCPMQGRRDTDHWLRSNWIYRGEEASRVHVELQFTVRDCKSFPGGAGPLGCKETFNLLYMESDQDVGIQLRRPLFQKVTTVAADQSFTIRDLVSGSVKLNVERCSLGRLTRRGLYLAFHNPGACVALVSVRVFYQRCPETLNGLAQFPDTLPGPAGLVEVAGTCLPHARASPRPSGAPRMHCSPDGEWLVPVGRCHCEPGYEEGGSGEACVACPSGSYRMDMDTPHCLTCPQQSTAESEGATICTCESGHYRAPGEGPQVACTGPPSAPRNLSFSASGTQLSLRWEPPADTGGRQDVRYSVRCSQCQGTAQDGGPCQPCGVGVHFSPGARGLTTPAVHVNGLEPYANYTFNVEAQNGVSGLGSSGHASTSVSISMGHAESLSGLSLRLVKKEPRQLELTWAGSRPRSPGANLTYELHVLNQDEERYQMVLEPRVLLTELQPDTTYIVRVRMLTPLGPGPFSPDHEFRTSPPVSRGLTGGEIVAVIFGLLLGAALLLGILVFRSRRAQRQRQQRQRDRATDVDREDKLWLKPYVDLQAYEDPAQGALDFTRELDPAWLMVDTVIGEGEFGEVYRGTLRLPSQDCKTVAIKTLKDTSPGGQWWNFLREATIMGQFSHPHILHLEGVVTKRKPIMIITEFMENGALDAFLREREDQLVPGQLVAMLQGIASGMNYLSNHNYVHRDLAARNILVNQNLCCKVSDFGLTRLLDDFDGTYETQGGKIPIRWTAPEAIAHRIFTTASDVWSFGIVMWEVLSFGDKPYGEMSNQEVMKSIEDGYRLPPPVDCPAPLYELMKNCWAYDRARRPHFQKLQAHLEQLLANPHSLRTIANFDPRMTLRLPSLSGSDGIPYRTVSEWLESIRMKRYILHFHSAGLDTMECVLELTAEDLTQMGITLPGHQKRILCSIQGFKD

[6] = target: T4, Ephrin type-A receptor 3 (Homo sapiens) (UniProt P29320); conditions: at 1 µM
T4 sequence (whole entry): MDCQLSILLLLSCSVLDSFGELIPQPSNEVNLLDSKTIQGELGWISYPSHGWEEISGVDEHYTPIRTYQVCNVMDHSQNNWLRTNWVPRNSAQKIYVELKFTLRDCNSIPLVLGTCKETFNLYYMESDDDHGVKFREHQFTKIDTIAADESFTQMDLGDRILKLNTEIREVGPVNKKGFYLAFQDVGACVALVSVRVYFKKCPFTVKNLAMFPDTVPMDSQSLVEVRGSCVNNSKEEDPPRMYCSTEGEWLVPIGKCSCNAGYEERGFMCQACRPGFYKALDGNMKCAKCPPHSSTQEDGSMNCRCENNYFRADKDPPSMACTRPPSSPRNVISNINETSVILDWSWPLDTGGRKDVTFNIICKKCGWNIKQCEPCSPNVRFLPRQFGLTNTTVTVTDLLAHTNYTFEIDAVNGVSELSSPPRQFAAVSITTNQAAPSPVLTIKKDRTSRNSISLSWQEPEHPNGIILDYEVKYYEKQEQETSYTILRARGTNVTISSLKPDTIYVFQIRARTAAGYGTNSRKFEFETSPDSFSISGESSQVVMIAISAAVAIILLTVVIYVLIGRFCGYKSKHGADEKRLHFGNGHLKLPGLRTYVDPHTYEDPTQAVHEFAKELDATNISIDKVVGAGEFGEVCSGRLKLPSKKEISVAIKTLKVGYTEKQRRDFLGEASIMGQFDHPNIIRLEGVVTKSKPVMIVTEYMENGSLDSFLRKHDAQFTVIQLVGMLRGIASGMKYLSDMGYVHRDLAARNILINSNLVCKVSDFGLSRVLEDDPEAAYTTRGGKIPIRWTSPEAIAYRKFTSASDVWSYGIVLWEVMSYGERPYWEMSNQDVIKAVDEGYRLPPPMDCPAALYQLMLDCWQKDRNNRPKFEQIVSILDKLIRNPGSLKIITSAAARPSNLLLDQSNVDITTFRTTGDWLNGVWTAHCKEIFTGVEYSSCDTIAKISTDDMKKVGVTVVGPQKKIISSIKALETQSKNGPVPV

[7] = target: T4, Ephrin type-A receptor 3 (Homo sapiens); conditions: at 10 µM
[8] = target: T3, Ephrin type-A receptor 1 (Homo sapiens); conditions: at 1 µM
[9] = target: Ephrin type-A receptor 2 (Homo sapiens) (UniProt P29317); conditions: at 1 µM
[10] = target: Ephrin type-A receptor 2 (Homo sapiens) (UniProt P29317); conditions: at 10 µM
[11] = target: Ephrin type-A receptor 4 (Homo sapiens) (UniProt P54764); conditions: at 1 µM
[12] = target: Ephrin type-A receptor 4 (Homo sapiens) (UniProt P54764); conditions: at 10 µM
[13] = target: Ephrin type-A receptor 5 (Homo sapiens) (UniProt P54756); conditions: at 1 µM
[14] = target: Ephrin type-A receptor 5 (Homo sapiens) (UniProt P54756); conditions: at 10 µM
[15] = target: Ephrin type-A receptor 7 (Homo sapiens) (UniProt Q15375); conditions: at 1 µM
[16] = target: Ephrin type-A receptor 7 (Homo sapiens) (UniProt Q15375); conditions: at 10 µM
[17] = target: T5, Ephrin type-A receptor 8 (Homo sapiens) (UniProt P29322); conditions: at 1 µM
T5 sequence (whole entry): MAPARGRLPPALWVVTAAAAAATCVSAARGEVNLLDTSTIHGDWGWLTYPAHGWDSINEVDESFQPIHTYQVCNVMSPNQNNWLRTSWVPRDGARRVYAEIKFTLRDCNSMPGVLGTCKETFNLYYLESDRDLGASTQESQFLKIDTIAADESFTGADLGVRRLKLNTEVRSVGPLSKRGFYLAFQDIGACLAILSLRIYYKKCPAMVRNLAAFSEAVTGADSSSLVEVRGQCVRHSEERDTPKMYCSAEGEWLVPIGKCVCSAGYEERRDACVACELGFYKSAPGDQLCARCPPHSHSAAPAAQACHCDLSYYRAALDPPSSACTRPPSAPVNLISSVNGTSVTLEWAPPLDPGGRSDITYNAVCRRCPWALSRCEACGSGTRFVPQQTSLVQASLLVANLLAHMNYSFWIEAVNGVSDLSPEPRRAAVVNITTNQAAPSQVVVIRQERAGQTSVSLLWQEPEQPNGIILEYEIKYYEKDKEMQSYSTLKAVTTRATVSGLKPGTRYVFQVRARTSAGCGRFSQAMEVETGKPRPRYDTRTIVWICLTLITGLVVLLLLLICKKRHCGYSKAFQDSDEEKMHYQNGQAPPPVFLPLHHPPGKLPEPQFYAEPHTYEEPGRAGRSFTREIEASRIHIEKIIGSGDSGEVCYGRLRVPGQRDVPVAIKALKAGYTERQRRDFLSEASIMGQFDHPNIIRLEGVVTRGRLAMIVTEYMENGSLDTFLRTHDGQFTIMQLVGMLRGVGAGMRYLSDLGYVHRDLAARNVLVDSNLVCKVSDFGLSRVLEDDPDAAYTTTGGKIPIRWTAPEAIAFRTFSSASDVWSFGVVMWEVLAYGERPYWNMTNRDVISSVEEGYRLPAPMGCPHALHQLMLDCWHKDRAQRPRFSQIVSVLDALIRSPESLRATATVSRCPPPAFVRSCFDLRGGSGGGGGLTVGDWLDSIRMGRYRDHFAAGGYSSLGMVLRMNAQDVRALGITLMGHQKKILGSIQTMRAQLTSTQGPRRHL

[18] = target: T5, Ephrin type-A receptor 8 (Homo sapiens); conditions: at 10 µM
[19] = target: T6, Ephrin type-B receptor 1 (Homo sapiens) (UniProt P54762); conditions: at 1 µM
T6 sequence (whole entry): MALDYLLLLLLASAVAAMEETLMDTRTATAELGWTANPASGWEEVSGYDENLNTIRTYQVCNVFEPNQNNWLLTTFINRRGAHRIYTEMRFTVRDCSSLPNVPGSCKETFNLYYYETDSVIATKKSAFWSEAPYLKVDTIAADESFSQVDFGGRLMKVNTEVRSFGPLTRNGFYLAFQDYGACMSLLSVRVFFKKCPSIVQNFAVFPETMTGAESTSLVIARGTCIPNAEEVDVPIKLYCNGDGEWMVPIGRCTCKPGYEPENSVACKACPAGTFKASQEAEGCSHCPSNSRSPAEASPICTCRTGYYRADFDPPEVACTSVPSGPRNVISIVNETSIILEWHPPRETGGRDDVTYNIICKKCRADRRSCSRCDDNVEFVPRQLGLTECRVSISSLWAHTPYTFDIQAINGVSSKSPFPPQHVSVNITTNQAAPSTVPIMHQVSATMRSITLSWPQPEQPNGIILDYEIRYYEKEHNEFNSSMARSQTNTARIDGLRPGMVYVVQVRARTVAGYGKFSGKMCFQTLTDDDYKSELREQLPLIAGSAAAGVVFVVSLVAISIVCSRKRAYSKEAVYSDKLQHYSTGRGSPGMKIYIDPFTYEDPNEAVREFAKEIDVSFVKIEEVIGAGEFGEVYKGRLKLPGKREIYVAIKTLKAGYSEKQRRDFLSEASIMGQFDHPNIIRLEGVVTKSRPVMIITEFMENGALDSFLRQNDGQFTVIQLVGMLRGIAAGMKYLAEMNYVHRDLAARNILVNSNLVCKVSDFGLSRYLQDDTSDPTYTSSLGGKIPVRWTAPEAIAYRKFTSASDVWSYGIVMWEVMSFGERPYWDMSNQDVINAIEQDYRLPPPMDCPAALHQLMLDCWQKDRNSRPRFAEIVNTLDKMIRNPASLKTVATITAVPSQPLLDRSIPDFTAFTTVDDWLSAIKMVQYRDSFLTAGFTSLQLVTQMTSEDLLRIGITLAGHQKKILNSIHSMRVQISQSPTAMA

Chain of Ephrin type-A receptor 5 (Homo sapiens) (P54756 whole entry): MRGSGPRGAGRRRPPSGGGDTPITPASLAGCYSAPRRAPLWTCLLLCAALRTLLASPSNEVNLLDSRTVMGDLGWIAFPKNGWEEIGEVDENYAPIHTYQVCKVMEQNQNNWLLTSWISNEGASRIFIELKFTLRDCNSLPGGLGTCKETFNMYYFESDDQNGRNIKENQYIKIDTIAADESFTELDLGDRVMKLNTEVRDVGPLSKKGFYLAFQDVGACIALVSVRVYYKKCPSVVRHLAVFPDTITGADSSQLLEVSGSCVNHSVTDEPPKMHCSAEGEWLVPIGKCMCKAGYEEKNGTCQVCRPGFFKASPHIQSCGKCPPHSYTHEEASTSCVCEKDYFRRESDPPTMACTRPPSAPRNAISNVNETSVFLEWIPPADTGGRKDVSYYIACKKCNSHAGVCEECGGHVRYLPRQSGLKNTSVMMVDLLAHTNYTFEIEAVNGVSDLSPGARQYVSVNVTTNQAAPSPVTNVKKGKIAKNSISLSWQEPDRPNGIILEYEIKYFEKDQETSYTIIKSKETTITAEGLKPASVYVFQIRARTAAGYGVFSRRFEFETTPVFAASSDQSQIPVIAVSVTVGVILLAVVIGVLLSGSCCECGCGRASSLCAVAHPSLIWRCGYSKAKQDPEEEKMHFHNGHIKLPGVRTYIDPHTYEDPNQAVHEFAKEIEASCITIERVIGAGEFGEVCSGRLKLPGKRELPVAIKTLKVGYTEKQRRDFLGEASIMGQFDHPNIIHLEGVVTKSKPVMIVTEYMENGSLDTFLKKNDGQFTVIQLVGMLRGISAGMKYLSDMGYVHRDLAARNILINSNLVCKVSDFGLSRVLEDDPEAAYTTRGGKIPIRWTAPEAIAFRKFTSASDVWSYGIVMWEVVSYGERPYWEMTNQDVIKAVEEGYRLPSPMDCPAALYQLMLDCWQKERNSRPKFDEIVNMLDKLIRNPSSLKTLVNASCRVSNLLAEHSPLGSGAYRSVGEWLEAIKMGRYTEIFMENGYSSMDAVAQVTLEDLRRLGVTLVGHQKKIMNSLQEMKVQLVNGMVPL
Chain of Ephrin type-A receptor 2 (Homo sapiens) (P29317 whole entry): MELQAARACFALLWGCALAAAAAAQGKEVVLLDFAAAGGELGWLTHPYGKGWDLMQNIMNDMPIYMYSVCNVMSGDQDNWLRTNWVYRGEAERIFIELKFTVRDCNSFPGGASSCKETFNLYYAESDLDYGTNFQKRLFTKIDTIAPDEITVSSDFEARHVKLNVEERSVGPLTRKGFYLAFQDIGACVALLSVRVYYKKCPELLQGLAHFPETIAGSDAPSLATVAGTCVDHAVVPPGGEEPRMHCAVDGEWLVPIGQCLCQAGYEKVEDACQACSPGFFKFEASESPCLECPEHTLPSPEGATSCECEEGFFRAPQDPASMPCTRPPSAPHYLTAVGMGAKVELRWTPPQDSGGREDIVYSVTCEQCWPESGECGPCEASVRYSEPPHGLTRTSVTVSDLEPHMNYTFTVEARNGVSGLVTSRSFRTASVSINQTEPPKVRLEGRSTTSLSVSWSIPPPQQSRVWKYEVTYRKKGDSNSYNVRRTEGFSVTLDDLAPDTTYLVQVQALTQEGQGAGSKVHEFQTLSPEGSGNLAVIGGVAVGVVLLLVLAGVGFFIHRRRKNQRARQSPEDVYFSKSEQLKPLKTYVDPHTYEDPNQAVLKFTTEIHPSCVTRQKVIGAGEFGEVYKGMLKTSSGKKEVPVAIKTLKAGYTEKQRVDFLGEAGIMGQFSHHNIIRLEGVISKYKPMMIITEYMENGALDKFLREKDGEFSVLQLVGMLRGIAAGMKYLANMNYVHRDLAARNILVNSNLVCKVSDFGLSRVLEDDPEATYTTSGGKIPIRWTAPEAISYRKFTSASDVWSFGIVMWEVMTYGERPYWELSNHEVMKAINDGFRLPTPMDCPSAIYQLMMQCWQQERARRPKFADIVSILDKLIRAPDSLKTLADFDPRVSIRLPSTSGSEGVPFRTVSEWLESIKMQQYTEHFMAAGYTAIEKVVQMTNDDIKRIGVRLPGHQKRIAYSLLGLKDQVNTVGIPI
Chain of Ephrin type-A receptor 4 (Homo sapiens) (P54764 whole entry): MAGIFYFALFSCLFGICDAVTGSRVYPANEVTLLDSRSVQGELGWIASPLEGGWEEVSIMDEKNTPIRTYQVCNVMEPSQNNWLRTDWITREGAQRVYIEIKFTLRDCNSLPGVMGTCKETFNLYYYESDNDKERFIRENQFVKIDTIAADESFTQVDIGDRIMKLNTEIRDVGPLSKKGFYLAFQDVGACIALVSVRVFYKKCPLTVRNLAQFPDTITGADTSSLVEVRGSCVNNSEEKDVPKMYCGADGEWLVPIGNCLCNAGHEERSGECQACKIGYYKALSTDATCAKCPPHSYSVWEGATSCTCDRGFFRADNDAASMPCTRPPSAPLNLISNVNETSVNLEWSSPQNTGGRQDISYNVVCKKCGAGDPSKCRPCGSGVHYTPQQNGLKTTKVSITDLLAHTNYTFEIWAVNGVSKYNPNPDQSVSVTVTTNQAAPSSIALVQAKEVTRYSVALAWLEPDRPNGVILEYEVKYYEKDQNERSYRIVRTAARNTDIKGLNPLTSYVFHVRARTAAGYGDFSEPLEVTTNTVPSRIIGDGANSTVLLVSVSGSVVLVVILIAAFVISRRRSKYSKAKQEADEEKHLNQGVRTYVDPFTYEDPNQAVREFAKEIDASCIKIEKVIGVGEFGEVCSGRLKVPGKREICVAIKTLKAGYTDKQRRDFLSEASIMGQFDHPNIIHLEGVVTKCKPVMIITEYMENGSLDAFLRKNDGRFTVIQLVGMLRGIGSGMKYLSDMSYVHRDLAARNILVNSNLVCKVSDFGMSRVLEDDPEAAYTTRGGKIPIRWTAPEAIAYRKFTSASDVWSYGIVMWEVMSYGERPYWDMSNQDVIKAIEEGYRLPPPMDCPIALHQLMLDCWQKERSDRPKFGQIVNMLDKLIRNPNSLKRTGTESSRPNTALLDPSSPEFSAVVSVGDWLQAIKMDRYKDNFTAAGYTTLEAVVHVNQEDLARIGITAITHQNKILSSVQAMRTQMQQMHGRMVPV
Chain of Ephrin type-A receptor 7 (Homo sapiens) (Q15375 28-998 limits assumed): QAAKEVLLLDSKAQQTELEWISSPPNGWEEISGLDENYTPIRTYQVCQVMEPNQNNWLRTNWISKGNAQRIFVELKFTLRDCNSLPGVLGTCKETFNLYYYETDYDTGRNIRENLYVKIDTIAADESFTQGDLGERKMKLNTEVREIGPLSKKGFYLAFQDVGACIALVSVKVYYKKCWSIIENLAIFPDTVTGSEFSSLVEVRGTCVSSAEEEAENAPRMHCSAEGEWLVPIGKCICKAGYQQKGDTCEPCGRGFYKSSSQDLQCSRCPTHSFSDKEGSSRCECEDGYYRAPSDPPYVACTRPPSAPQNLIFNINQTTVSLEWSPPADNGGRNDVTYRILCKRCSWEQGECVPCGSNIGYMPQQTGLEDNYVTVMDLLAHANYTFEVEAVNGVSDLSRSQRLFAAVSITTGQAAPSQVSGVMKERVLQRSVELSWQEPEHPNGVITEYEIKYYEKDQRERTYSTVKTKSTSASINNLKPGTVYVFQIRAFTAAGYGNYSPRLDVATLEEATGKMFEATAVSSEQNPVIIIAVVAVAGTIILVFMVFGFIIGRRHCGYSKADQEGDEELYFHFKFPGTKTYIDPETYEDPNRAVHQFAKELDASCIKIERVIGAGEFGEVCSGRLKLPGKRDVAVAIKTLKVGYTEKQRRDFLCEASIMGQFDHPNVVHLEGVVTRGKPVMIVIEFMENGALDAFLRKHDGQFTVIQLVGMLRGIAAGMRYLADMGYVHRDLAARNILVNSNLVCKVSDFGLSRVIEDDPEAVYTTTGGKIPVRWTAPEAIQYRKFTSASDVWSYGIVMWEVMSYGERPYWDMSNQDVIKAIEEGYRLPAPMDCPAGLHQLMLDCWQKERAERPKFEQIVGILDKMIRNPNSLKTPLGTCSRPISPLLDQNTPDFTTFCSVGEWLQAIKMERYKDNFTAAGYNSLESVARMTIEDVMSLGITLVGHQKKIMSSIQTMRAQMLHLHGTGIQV

Row | Structure (SMILES) | residual activity [1] [%] | residual activity [2] [%] | residual activity [3] [%] | residual activity [4] [%] | residual activity [5] [%] | residual activity [6] [%] | residual activity [7] [%] | residual activity [8] [%] | residual activity [9] [%] | residual activity [10] [%] | residual activity [11] [%] | residual activity [12] [%] | residual activity [13] [%] | residual activity [14] [%] | residual activity [15] [%] | residual activity [16] [%] | residual activity [17] [%] | residual activity [18] [%] | residual activity [19] [%]
1 | N/C(=N\[N+](=O)[O-])N/N=C\c1ccc(-c2cccc([N+](=O)[O-])c2)o1 | 76 | 87 | 90 | 95 | 97 | 97 | 79 | – | – | – | – | – | – | – | – | – | – | – | –
2 | O=c1[nH]c2ccccc2n1C1CCN(Cc2ccc(-c3nc4cc5[nH]cnc5cc4nc3-c3ccccc3)cc2)CC1 | 126 | 112 | 111 | 98 | 90 | 112 | 76 | 102 | 103 | 95 | 112 | 81 | 114 | 99 | 97 | 93 | 108 | 104 | 93
3 | COc1cc(OC)c(/C=C2\C(=O)Nc3ccccc32)c(OC)c1 | – | – | 102 | 93 | 82 | 97 | 84 | 89 | 88 | 93 | 103 | 105 | 128 | 101 | 94 | 94 | 95 | 84 | 100
